# According to PubChem BioAssay:
# Activity calls are given as the source filed them.
# Key:
# [1] = tested on: Plasmodium falciparum Sir2 (PF13_0152, Sir2A); experiment: pfSir2 binders on small-molecule microarrays, primary screen, biochemical, small-molecule microarray, 635 nm fluorescence (AID 1098); details: small-molecule microarray binding, fluorescence 635 nm; higher = more signal;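 also: score merges spot fluorescence intensity with its signal-to-noise ratio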
# [2] = small-molecule microarray binders of probe aDKK1, primary screen, biochemical, biotinylated probe, 635/667 nm fluorescence (AID 1099); details: higher = more signal;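 also: score merges 667nm spot fluorescence with signal to noise across triplicate slides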
# [3] = small-molecule microarray binders of probe aCHRDL2, primary screen, biochemical, biotinylated probe, 635/667 nm fluorescence (AID 1100); details: higher = more signal
# [4] = splicing luciferase reporter signal modulators, primary screen, spliceosome inhibition project, cell-based, HEK293, splice +/- reporter (AID 1101); details: luminescence, 24 h, higher = more signal, called active from +8 up or from −8 down;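 also: HEK293 cells carrying a splicing-competent luciferase reporter gene; test concentration not given here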
# [5] = molecular target: Fibroblast growth factor 10 (Homo sapiens) (UniProt O15520); experiment: FGF10 binders on small-molecule microarrays, primary screen, biochemical, small-molecule microarray, 635 nm fluorescence (AID 1102); details: FGF10 binding, fluorescence 635 nm, higher = more signal
# Fibroblast growth factor 10 (Homo sapiens), sequence (O15520 whole entry, looked up): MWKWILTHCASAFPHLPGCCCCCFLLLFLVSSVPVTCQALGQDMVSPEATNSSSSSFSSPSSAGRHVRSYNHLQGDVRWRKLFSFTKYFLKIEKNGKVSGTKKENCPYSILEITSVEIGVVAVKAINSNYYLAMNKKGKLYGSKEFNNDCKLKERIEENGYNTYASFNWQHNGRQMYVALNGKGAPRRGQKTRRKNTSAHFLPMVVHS
# [6] = tested on: glycogen synthase kinase-3 (GSK3A per assay name; protocol says GSK3B); experiment: GSK3 binders on small-molecule microarrays, primary screen, biochemical, small-molecule microarray, 635 nm fluorescence, GSK3A (AID 1103); details: small-molecule microarray binding, fluorescence 635 nm; higher = more signal; also: the record names both GSK3A and GSK3B
# [7] = molecular target: Epidermal growth factor receptor (Homo sapiens) (UniProt P00533); experiment: EGFR binders on small-molecule microarrays, primary screen, biochemical, small-molecule microarray, 635 nm fluorescence (AID 1104); details: EGFR binding, higher = more signal;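 also: score merges 667 nm emission intensity with spot signal to noise over triplicate slides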
# Epidermal growth factor receptor (Homo sapiens), sequence (P00533 whole entry, looked up): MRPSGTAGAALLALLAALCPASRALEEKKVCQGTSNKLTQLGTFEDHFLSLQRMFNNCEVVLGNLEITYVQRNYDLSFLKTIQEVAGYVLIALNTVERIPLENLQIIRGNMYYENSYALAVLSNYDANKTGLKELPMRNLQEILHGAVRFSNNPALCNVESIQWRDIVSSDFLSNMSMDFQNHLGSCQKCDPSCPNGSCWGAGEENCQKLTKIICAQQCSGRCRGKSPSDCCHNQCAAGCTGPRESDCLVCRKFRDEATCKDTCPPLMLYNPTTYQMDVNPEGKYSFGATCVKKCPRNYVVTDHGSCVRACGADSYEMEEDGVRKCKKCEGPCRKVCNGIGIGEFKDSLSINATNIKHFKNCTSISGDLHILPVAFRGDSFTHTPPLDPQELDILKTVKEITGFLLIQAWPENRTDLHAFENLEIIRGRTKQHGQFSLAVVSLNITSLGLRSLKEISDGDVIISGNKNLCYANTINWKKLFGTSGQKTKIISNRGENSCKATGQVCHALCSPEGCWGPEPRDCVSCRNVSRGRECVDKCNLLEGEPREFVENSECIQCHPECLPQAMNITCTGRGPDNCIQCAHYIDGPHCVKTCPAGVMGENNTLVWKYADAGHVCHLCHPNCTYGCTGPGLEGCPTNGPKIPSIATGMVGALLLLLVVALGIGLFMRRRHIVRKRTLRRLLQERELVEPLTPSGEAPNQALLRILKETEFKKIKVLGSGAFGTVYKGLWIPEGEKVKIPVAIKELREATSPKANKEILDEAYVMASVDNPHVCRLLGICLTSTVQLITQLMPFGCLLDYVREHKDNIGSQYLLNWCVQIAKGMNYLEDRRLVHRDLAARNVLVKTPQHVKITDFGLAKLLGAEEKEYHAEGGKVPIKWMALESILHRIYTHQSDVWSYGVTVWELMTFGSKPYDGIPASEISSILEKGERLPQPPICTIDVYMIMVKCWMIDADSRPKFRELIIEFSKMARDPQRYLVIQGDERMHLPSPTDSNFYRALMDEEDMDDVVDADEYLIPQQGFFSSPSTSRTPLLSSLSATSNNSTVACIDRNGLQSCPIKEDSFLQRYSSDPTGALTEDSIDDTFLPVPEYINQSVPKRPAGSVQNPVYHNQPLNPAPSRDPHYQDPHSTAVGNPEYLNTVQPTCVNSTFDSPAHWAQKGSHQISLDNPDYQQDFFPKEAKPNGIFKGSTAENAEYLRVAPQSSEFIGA
# [8] = molecular target: Follistatin-related protein 3 (Homo sapiens) (UniProt O95633); experiment: FSTL3 binders on small-molecule microarrays, primary screen, biochemical, small-molecule microarray, 635 nm fluorescence (AID 1105); details: FSTL3 binding, higher = more signal;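 also: score merges emission near 667 nm and signal to noise per printed spot across three slides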
# Follistatin-related protein 3 (Homo sapiens), sequence (O95633 whole entry, looked up): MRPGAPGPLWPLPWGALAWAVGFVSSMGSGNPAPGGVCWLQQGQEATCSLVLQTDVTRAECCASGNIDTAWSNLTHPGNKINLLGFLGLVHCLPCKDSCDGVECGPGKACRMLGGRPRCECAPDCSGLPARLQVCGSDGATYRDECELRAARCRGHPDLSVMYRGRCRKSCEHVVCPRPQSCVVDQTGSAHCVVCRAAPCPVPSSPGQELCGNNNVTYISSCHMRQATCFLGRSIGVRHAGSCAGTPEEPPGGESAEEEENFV
# [9] = molecular target: Dickkopf-related protein 1 (Homo sapiens) (UniProt O94907); experiment: DKK1 binders on small-molecule microarrays, primary screen, biochemical, small-molecule microarray, 635 nm fluorescence scan (AID 1106); details: DKK1 binding, higher = more signal;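 also: score merges emission near 667 nm with signal to noise over three replicate slides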
# Dickkopf-related protein 1 (Homo sapiens), sequence (O94907 whole entry, looked up): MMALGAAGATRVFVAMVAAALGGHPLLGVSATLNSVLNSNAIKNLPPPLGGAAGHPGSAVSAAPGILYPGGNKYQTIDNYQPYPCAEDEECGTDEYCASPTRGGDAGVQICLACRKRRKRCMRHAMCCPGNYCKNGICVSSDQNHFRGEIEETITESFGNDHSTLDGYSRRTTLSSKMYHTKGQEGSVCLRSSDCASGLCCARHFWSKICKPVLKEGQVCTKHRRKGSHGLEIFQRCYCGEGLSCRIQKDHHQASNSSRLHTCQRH
# [10] = tested on: Inhibin beta A chain (activin A); experiment: INHBA (activin A) binders on microarrays, primary screen, biochemical, small-molecule microarray, 635 nm fluorescence scan (AID 1107); details: small-molecule microarray binding, higher = more signal;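 also: mouse activin A protein probed at 4.33 µg/mL on printed slides; score merges bound-protein fluorescence near 667 nm with spot signal-to-noise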
# [11] = tested on: Human papillomavirus type 1a protein E7 (residues 44-93); experiment: HPV1a E7 fragment binders on microarrays, primary screen, biochemical, small-molecule microarray, residues 44-93, 635 nm fluorescence (AID 1108); details: small-molecule microarray binding, fluorescence 635 nm; higher = more signal;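 also: E7 fragment applied at 1 µg/mL in TBST for 1 h at 4 C; score combines spot fluorescence with its signal to noise ratio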
# [12] = modulators of HCV replicon luciferase signal, primary screen, HCV replication inhibitor project, Huh7 cells, luciferase reporter (AID 1109); details: 48 h, higher = more signal;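 also: huh7 hepatoma cells harbouring a luciferase neomycin HCV replicon reporter; luciferase luminescence as measure of HCV replicon replication; test concentration not given here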
# [13] = molecular target: Left-right determination factor 2 (Homo sapiens) (UniProt O00292); experiment: LEFTY2 binders on small-molecule microarrays, primary screen, biochemical, small-molecule microarray, 635 nm fluorescence scan (AID 1110); details: LEFTY2 binding, higher = more signal
# Left-right determination factor 2 (Homo sapiens), sequence (O00292 whole entry, looked up): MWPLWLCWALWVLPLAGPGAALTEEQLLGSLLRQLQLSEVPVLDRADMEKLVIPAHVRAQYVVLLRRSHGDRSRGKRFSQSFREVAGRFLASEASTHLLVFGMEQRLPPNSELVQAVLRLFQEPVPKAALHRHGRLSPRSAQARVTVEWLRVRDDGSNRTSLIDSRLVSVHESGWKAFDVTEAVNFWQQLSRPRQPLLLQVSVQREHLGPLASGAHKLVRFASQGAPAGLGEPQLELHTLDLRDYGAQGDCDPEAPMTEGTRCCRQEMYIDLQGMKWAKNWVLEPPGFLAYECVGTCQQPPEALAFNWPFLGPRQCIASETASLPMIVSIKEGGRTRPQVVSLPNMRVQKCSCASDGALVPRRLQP
# [14] = molecular target: Calmodulin-1 (Homo sapiens) (UniProt P0DP23); experiment: CALM1 binders on microarrays, EGTA buffer, profiling panel, biochemical, small-molecule microarray, Cy5-labelled CALM1 (AID 1111); details: Cy5-CALM1 binding fluorescence, higher = more signal;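 also: labelled calmodulin applied in Tris saline Tween buffer holding calcium plus EGTA and DTT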
# [15] = molecular target: Calmodulin-1 (Homo sapiens) (UniProt P0DP23); experiment: calcium-bound CALM1 binders on microarrays, profiling panel, artefact control for SMM control-protein annotation, biochemical, small-molecule microarray, Cy5-labelled CALM1, plus calcium (AID 1112); details: Cy5-CALM1 binding fluorescence, higher = more signal;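 also: score merges spot fluorescence with signal to noise from triplicate slides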
# [16] = small-molecule microarray binders of probe aWnt5a, primary screen, biochemical, biotinylated probe, 635/667 nm fluorescence (AID 1113); details: higher = more signal;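 also: score merges 667 nm fluorescence intensity with signal-to-noise per printed feature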
# [17] = small-molecule microarray binders of probe aShh, primary screen, biochemical, biotinylated probe, 635/667 nm fluorescence (AID 1114); details: higher = more signal;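 also: probe is biotin-labelled aShh protein from a stem cell growth factor screen; measures binding of labelled protein to compounds printed on the slide; score merges feature fluorescence at 667 nm with signal-to-noise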
# [18] = small-molecule microarray binders of probe aNog, primary screen, biochemical, biotinylated probe, 635/667 nm fluorescence (AID 1115); details: higher = more signal;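 also: probe is biotinylated aNog protein used at 0.15 µg/mL for 1 h at 4 C; z-score combines 667 nm fluorescence of each spot with its signal to noise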
# [19] = molecular target: Torsin-1A-interacting protein 1 (Homo sapiens) (UniProt Q5JTV8); experiment: LAP1 binders from COS7 cell lysate, primary screen, small-molecule microarray, 635/667 nm fluorescence (AID 1116); details: COS7-hLAP1 lysate binding, 635 nm fluorescence, higher = more signal
# Torsin-1A-interacting protein 1 (Homo sapiens), sequence (Q5JTV8 whole entry, looked up): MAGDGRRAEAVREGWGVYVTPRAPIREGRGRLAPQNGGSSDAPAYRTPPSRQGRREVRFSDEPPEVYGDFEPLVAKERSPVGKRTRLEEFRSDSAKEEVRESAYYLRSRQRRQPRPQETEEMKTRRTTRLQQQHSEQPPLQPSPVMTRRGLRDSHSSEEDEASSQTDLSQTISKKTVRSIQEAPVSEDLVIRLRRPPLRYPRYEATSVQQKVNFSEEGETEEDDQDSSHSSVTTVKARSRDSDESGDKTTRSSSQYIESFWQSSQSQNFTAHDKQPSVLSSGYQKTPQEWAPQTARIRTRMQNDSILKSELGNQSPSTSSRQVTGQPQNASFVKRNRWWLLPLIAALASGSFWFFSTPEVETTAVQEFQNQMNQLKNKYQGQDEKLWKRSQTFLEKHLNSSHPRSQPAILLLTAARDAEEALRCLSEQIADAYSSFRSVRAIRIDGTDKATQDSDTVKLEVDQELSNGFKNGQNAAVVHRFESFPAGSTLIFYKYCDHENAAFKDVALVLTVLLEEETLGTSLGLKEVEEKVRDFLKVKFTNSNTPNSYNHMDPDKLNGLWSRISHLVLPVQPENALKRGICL
# [20] = molecular target: Alpha-bungarotoxin (Bungarus multicinctus) (UniProt P60615); experiment: alpha-bungarotoxin binders on microarray, profiling panel, artefact control for SMM control protein annotation, biochemical, small-molecule microarray, Alexa647 label, 635/667 nm fluorescence (AID 1117); details: alpha-BTX-A647 binding fluorescence, higher = more signal
# Alpha-bungarotoxin (Bungarus multicinctus), sequence (P60615 whole entry, looked up): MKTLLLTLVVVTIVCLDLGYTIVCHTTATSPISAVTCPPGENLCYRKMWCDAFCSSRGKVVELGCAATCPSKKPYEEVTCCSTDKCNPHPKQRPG
SMILES,composite z-score [1],composite z-score [2],composite z-score [3],z-score [4],composite z-score [5],composite z-score [6],composite z-score [7],composite z-score [8],composite z-score [9],composite z-score [10],composite z-score [11],z-score [12],composite z-score [13],composite z-score [14],composite z-score [15],composite z-score [16],composite z-score [17],composite z-score [18],composite z-score [19],composite z-score [20]
CCN1C(=O)[C@H]2[C@H]3[C@H](O)[C@H](O)CC(=NOC(C)CN4CCCc5nc(C)c(C)cc54)[C@@H]3CC[C@H]2C1=O (stereo not given in full),0.333,0.0478,-0.598,0.189 (inactive),0.784,0.901,0.692,0.783,0.713,0.907,0.562,-1.21,0.803,-0.528,-1.03,-0.0478,0.275,0.182,0.304,-0.0882
CCc1cc2c(nc1CC)CCN(CCC(C)=NOC[C@@H](C)[C@H](OCc1ccccc1)C(C)C)C2,-0.482,-0.375,-0.244,-1.3 (inactive),-1.58,-1.04,-0.812,-1.28,-1.06,-0.187,-0.461,-1.14,-0.964,-1.3,-0.139,-0.247,-0.0035,-0.411,-0.667,-0.86
CC(C)CON=C1[C@H]2CCn3c(=O)n(C)c(=O)n3[C@H]2[C@H](O)[C@@H]2O[C@H]12,0.59,-0.339,-0.507,0.253 (inactive),0.401,0.481,0.377,0.703,0.708,0.283,0.274,0.104,0.494,-0.0875,-0.609,-0.127,0.0796,-0.232,0.18,0.255
CCOC(=O)[C@H](Cc1ccccc1)NC(=O)CCC1CC(OC(=O)NCCc2ccc(F)cc2)CC2(CCCC(COC(=O)NCCOc3ccccc3)O2)O1 (stereo not given in full),0.87,-0.119,-0.442,-0.421 (inactive),0.979,1.28,0.597,1.31,1.05,-0.155,1.4,-1.05,0.701,0.483,-0.296,-0.0721,-0.0709,-0.28,0.306,0.472
CC=CC1=C(CO)[C@H](O)[C@H]2O[C@H]2[C@@H]1O,0.134,-0.416,-1.13,0.666 (inactive),0.733,0.403,0.148,0.608,0.943,0.161,-0.342,0.382,1.06,-0.849,-1.1,-0.0236,-0.282,-0.244,-0.193,0.495
O=C(NCCC[N+]1=CC=NC1c1ccccc1)N1CCCc2nc(-c3ccc(Br)cc3)ccc21 (stereo not given),1.02,-0.128,-0.346,-0.106 (inactive),0.0448,0.212,0.221,-0.0767,0.42,0.435,0.107,-3.49,0.498,0.626,0.0894,-0.0145,0.0141,0.0481,0.0439,-0.436
O=C(NN=C1C[C@@H](O)[C@@H](O)[C@@H]2[C@@H]3C(=O)N(c4ccc(F)cc4F)C(=O)[C@@H]3CC[C@H]12)OCc1ccccc1,0.705,0.052,0.793,0.267 (inactive),0.379,0.131,-0.0295,0.385,-0.118,0.0132,1.35,-0.642,0.446,0.463,-0.235,-0.12,-0.0192,-0.406,0.747,0.555
O=C1[C@H]2[C@H]3[C@H](O)[C@H](O)CC(=NOC[C@@H](O)COCc4ccco4)[C@@H]3CC[C@H]2C(=O)N1Cc1ccccc1,-0.422,-0.316,-0.611,-0.153 (inactive),0.146,1.34,0.603,1.51,0.833,1.34,1.48,-0.114,1.19,-0.754,-1.55,-0.152,-0.0866,-0.529,0.77,0.238
CN1CCc2nc(-c3ccccc3)c(-c3ccccc3)cc2C1,-0.0565,-0.284,-0.225,0.0199 (inactive),0.486,0.256,0.134,0.359,0.503,0.334,0.321,0.179,0.47,-0.174,-0.414,-0.0239,0.204,-0.287,0.269,0.127
COc1ccc(COC(=O)NN=C2C[C@@H](O)[C@@H](O)[C@@H]3[C@@H]4C(=O)N(Cc5ccc6c(c5)OCO6)C(=O)[C@@H]4CC[C@H]23)cc1,-0.218,1.16,1.41,0.491 (inactive),-0.67,-0.104,-0.953,-0.152,-1.03,0.991,-0.433,-0.191,-0.34,-0.704,-0.276,0.0438,0.0121,0.788,0.0406,0.164
COc1ccc(OC[C@H]2CN3[C@@H](CC[C@@H](C)[C@@H]3c3ccc(Br)cc3)C(=O)O2)cc1,0.233,-0.278,-0.345,-0.319 (inactive),0.0848,0.16,0.204,0.142,0.344,0.607,0.191,-0.757,0.579,-0.146,-0.855,-0.176,-0.221,0.0121,0.5,0.641
